In PubChem BioAssay one finds composite z-score and z-score data, which are given here for five compounds.

The nature of test [1]: small molecules captured by biotinylated probe aFSTL3 – biochemical, small-molecule microarray, fluorescence 635/667, stem cell growth factor project, primary screen (AID 1064).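 Further: measures binding of the biotinylated anti-FSTL3 antibody to printed compounds.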 The conditions noted are these: higher = more signal.
Test [2] in a line: binders from COS7 lysate, DM2A8 probe, primary screen, torsin A project, cell lysate, small-molecule microarray, fluorescence 635/667 (AID 1065). The conditions noted are these: higher = more signal, COS7 lysate expressing mutant human TOR1A.
Test [3] in a line: small molecules captured by biotinylated probe aFGF2 – biochemical, small-molecule microarray, fluorescence 635/667, stem cell growth factor project, primary screen (AID 1067).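 Further: measures binding of biotinylated aFGF2 protein to printed compounds on slides; z-score merges feature fluorescence and signal-to-noise across triplicate slides.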 The conditions noted are these: higher = more signal.
Test [4] in a line: small molecules captured by biotinylated probe aFGF10 – biochemical, small-molecule microarray, fluorescence 635/667, stem cell growth factor project, primary screen (AID 1071).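 Further: score merges 667 nm spot intensity and signal to noise from triplicate slides.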 The note with it: higher = more signal.
Test [5] has as its target Neurogenic locus notch homolog protein 2 (Homo sapiens) (UniProt Q04721). As to the kind of experiment: small molecules binding Notch2 protein – biochemical, small-molecule microarray, 635 nm fluorescence, stem cell growth factors, primary screen (AID 1073). The conditions noted are these: higher = more signal.
Test [6] addresses Pro-neuregulin-1, membrane-bound isoform (Homo sapiens) (UniProt Q02297). As to the kind of experiment: small molecules binding neuregulin-1 protein – biochemical, small-molecule microarray, fluorescence 635/667, psychiatric disease protein project, primary screen (AID 1075).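 Further: score combines 667 nm spot fluorescence with signal to noise.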 The note with it: NRG1 binding, 635 nm fluorescence, higher = more signal.
Test [7] has as its system Neuregulin-1 EGF-like domain. Briefly: small molecules binding NRG1 EGF domain – biochemical, small-molecule microarray, 635 nm fluorescence, primary screen (AID 1081).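 Further: binding of the protein to compounds printed on small-molecule microarray slides.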 The conditions noted are these: higher = more signal.
A short description of test [8]: FRG1 expression reporter modulators in myotubes – cell-based, C2C12 myotubes, firefly/Renilla luciferase, luminescence, FRG1 inhibition for FSHD, primary screen (AID 1084). The note with it: FRG1 promoter luciferase, higher = more signal, called active from +8 up or from −8 down.
Test [9] can be described thus: small molecules captured by biotinylated probe aFST – biochemical, small-molecule microarray, fluorescence 635/667, stem cell growth factor project, primary screen (AID 1086).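 Further: score merges 667 nm fluorescence with signal-to-noise of each printed compound spot.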 The note with it: higher = more signal.
A short description of test [10]: binders of probe aHhip on microarray, primary screen, stem cell growth factor project, biochemical, small-molecule microarray, fluorescence 635/667 (AID 1087).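 Further: score merges spot fluorescence at 667nm with spot signal to noise ratio.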 The note with it: higher = more signal.
Test [11] relates to PRMT1 (protein arginine N-methyltransferase 1). Briefly: small molecules binding arginine methyltransferase PRMT1 – biochemical, small-molecule microarray, 635 nm fluorescence, primary screen (AID 1088).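 Further: binding of Prmt1 protein to compounds spotted on small-molecule microarray slides.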 The conditions noted are these: higher = more signal.
Test [12] in a line: growth effects on S. cerevisiae YJM789 – YJM789 clinical isolate, OD600, 24 h, basal, primary screen (AID 1089).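 Further: growth of clinical yeast isolate S. cerevisiae YJM 789 seeded 1000 cells per well; test concentration not given here.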 The note with it: higher = more signal, called active from +8 up or from −8 down.
Test [13] in a line: S. pombe growth modifiers, basal conditions – strain 972, OD600, 24 h, no modulator, primary screen (AID 1090).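 Further: basal condition with compound alone and no growth modifier present; test concentration not given here.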 The conditions noted are these: S. pombe 972 growth, higher = more signal, called active from +8 up or from −8 down.
Test [14] is described as follows: budding yeast growth modifiers under rapamycin – strain BY4716, OD600, 96 h, primary screen (AID 1091). Further: test concentration not given here. The note with it: S. cerevisiae BY4716 + rapamycin, higher = more signal, called active from +8 up or from −8 down.
In test [15] the target is Torsin-1A-interacting protein 2 (Homo sapiens) (UniProt Q8NFQ8). As to the kind of experiment: small molecules binding lysate-expressed LULL1 – cell lysate, human LULL1 lysate, 635/667 nm fluorescence, primary screen (AID 1092).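 Further: probe is lysate of COS7 cells overexpressing human LULL1; score merges per-feature 667 nm fluorescence with signal-to-noise.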 The note with it: small-molecule microarray, hLULL1 lysate binding, 635 nm fluorescence; higher = more signal.
The nature of test [16]: optical density change of DRC41 E. coli – strain DRC41, OD650, 24 h, E. coli filamentation project, primary screen (AID 1093).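 Further: MC1000 strain lacking acrAB efflux and sulA so SOS filamentation is blocked; test concentration not given here.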 The conditions noted are these: E. coli DRC41 growth, higher = more signal, called active from +8 up or from −8 down.
Test [17] is described as follows: probe aLefty2 binding to arrayed compounds – biochemical, biotinylated probe, 635/667 nm fluorescence, primary screen (AID 1094).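 Further: score merges spot fluorescence near 667 nm with spot signal-to-noise ratio.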 The note with it: small-molecule microarray, higher = more signal.
Test [18] has as its system Noggin (protein binding on small-molecule microarray). Briefly: small molecules binding Noggin protein – biochemical, 635/667 nm fluorescence, primary screen (AID 1095).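 Further: score merges 667 nm feature fluorescence with signal to noise over triplicate slides.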 The note with it: 635 nm fluorescence, higher = more signal.
The target of test [19] is Neurogenic locus notch homolog protein 3 (Homo sapiens) (UniProt Q9UM47). As to the kind of experiment: small molecules binding NOTCH3 protein – biochemical, 635/667 nm fluorescence, primary screen (AID 1096). The conditions noted are these: small-molecule microarray, 635 nm fluorescence, higher = more signal.
Chain of Neurogenic locus notch homolog protein 3 (Homo sapiens) (Q9UM47 whole entry, looked up): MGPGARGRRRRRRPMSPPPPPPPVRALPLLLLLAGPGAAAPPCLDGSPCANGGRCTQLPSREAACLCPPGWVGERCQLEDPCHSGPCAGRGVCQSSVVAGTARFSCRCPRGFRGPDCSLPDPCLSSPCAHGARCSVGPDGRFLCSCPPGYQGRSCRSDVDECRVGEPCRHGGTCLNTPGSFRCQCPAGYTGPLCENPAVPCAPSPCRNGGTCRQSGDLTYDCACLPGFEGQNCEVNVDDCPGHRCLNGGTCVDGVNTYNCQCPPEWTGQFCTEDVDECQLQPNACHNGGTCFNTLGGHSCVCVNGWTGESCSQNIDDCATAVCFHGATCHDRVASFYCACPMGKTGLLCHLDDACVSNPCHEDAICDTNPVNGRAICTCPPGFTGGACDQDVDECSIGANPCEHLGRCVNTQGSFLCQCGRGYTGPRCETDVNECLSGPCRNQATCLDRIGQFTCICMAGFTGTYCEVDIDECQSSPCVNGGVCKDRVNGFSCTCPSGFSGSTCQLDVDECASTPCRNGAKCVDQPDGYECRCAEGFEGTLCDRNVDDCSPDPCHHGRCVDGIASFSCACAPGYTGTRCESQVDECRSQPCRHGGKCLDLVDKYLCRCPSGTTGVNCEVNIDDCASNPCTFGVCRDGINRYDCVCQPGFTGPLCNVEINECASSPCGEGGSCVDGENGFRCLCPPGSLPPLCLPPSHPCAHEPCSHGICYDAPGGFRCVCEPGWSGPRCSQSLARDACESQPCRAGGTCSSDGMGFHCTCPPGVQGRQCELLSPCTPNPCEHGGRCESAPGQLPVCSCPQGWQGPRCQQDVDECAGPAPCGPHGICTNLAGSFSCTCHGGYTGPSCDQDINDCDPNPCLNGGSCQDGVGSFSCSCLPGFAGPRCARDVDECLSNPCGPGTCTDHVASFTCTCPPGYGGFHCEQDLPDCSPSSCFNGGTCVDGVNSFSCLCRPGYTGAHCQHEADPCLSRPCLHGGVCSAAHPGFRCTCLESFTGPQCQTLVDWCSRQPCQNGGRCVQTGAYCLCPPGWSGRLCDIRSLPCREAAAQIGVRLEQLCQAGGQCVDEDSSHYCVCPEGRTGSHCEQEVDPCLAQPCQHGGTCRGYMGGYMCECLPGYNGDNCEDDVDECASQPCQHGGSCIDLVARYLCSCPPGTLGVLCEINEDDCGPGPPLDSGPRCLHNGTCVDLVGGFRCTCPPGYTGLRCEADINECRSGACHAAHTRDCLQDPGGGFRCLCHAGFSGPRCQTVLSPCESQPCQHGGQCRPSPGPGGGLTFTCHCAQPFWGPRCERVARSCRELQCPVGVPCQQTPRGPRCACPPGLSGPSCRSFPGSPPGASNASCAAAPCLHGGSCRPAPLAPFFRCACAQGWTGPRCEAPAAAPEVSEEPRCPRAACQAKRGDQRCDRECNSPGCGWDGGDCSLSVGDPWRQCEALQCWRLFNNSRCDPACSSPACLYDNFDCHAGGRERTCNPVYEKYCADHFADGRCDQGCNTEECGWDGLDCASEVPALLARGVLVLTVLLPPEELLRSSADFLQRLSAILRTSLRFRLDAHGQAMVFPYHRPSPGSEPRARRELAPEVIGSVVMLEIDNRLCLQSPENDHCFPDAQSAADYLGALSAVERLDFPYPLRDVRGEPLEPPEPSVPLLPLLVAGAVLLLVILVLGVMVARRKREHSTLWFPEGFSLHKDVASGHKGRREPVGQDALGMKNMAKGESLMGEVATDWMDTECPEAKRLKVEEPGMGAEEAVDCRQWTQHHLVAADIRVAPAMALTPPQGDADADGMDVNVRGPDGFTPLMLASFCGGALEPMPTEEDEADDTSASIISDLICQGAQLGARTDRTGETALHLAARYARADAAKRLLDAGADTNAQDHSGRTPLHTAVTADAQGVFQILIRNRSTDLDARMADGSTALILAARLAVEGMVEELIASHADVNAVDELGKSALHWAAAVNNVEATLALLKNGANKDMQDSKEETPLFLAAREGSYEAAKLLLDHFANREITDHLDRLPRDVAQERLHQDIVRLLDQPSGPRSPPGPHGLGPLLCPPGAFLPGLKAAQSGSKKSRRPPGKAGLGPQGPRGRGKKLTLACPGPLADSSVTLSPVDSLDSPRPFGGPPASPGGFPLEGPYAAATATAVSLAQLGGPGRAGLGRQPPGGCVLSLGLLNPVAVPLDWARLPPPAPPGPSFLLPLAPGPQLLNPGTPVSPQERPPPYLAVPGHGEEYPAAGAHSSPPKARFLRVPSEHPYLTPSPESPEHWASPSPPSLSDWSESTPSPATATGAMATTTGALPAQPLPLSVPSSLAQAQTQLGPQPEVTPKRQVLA
A short description of test [20]: probe aEGFR binding to arrayed compounds – biochemical, biotinylated probe, 635/667 nm fluorescence, primary screen (AID 1097).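 Further: probe is a biotinylated anti-EGFR antibody binding compounds printed on slides; score combines fluorescence near 667 nm and signal to noise of each spot.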 The conditions noted are these: small-molecule microarray, higher = more signal.

The source made the active and inactive calls.

Chain of Neurogenic locus notch homolog protein 2 (Homo sapiens) (Q04721 whole entry, looked up, canonical isoform): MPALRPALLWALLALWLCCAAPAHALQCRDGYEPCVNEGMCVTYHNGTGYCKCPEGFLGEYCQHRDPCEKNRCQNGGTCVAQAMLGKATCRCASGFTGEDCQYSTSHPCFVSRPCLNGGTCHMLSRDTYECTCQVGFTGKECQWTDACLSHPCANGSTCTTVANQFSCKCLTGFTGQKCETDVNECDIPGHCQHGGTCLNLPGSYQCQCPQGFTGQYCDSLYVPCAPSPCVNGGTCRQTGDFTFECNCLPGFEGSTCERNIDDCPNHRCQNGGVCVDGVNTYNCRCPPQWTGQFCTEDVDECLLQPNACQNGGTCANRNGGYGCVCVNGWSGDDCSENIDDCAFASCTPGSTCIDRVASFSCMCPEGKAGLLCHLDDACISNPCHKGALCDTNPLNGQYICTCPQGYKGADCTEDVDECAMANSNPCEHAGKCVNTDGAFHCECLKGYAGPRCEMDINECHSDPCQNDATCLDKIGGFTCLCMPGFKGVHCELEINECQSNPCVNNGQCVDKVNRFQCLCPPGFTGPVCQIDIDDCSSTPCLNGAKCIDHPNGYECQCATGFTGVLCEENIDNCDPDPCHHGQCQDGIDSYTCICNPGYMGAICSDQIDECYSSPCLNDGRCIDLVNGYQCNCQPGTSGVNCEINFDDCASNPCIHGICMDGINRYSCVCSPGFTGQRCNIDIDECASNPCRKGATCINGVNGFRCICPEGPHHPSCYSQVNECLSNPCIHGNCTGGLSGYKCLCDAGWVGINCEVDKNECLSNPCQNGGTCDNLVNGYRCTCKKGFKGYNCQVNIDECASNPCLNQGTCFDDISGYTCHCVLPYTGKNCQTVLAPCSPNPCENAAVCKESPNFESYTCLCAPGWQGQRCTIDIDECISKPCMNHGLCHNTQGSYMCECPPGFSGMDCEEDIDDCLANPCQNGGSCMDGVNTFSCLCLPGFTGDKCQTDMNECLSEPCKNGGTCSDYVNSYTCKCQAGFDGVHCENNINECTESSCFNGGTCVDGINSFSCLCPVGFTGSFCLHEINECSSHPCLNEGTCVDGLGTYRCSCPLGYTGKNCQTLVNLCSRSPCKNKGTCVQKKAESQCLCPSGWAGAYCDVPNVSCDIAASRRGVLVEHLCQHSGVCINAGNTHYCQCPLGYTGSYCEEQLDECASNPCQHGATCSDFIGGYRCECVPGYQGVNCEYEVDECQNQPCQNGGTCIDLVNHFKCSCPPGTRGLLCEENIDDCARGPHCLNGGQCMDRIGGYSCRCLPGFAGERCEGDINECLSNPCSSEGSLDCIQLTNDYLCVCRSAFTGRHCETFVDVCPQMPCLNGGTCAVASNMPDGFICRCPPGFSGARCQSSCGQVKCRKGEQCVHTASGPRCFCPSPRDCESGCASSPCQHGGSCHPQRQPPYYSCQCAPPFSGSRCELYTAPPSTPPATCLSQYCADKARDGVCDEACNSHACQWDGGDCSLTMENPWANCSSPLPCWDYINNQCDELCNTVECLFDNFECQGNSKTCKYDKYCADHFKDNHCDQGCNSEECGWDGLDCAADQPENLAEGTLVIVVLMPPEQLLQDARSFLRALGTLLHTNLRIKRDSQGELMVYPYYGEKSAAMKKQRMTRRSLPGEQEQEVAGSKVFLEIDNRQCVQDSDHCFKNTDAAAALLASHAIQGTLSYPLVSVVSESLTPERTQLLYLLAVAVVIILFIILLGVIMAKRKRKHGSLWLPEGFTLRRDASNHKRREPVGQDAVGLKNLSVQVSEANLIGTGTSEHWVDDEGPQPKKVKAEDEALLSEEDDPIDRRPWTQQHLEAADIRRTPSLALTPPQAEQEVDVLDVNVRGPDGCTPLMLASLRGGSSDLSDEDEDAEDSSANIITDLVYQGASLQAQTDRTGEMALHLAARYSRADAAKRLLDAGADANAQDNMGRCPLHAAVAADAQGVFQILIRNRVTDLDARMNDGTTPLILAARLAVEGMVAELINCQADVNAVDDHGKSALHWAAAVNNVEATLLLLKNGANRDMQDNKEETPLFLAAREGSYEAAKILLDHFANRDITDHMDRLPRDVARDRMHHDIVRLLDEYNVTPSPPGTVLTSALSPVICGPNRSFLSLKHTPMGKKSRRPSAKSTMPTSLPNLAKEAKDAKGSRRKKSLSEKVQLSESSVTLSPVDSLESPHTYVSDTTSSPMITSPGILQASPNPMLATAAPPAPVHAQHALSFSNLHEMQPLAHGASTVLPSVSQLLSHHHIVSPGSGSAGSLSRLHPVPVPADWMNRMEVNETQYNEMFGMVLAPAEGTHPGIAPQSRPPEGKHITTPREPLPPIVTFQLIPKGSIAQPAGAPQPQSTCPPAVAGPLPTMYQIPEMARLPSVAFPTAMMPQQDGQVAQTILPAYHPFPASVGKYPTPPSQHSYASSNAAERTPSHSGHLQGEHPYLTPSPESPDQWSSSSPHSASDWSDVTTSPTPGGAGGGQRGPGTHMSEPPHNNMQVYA

For the compound `C=CCNC(=O)[C@H]1[C@@H]2C(=O)O[C@@H](c3ccccc3)[C@@H](c3ccccc3)N2[C@@H](c2ccc(OCCO)cc2)[C@]12C(=O)Nc1ccc(C#CC3=CCCCC3)cc12`, the composite z-score in test [1] is -0.299; in [2] it was 0.218; in [3] it was 0.0703; in test [4], 0.498; in test [5], 1.05; in test [6] it was 0.688. Besides, the composite z-score in [7] was 1.29; in test [9], 0.233; in test [10] it was -0.216; in test [11], 1.55; in test [15], 2.89; in test [17] it was -0.109. For the same compound, the composite z-score in [18] is 0.673; in test [19] it was 1.15; in [20], -0.147. Besides, the z-score is -0.254 (inactive) in test [8]; 2.28 (inactive) in test [12]; 1.46 (inactive) in test [13]; 4.72 (inactive) in test [14]; 1.53 (inactive) in test [16].

For `COc1ccc([Si](C)(C)[C@H]2[C@H](CCO)O[C@@]3(C(=O)N(C)c4c(Br)cc(C)cc43)[C@@H]2C)cc1`, the composite z-score in test [1] is 0.107; in test [2], 0.325; in test [3], -0.116; in [4] it was 0.243; in [5], 0.432; in [6], 0.679. The composite z-score in test [7] is 1.12; in test [9], 0.299; in test [10] it was -0.196; in test [11] it was 1.49; in [15] it was 1.04; in test [17] it was -0.1. The values for the composite z-score in [18], in test [19] and in test [20] were 0.76, 1.1 and -0.0627, respectively. Moreover, the z-score in test [8] is -2.14 (inactive); in test [12] it was 0.117 (inactive); in test [13], -2.89 (inactive); in test [14], 34 (active); in [16] it was 0.714 (inactive).

For the compound `O=C1NC(=O)C2C1C=CC(C(O)c1ccccc1)N2Nc1ccc(Cl)cc1Cl` (stereo not given), the composite z-score in [1] was -0.324; in test [2], 0.299; in [3], 0.162; in test [4], 0.803; in [5] it was 1.54; in test [6], 1.37. In addition, the composite z-score is 1.15 in test [7]; 1.32 in test [9]; -0.156 in test [10]; 1.56 in [11]; 3.74 in test [15]; 0.0847 in test [17]. Further, the composite z-score in test [18] was determined as 0.385; in test [19], 1.12; in test [20], 0.063. Further, the z-score in [8] is -1.44 (inactive); in [12], -25.6 (active); in test [13], -4.35 (inactive); in test [14] it was -1.48 (inactive); in test [16], -1.8 (inactive).

For the compound `COCCOC(=O)N1C(=O)[C@@]2(c3cc(C#CC4=CCCCC4)ccc31)[C@H](c1ccc(O)cc1)N1[C@H](c3ccccc3)[C@H](c3ccccc3)OC(=O)[C@H]1[C@@H]2C(N)=O`, the composite z-score in test [1] is -0.456; in test [2], 0.185; in test [3] it was -0.0899; in [4] it was 0.54; in test [5] it was 0.592; in test [6], 0.324. Besides, the composite z-score in test [7] is 0.978; in test [9], 0.327; in [10], 0.154; in test [11], 1.56; in test [15], 1.84; in test [17], -0.388. In addition, the composite z-score in test [18] is 1.63; in test [19], 1.1; in test [20] it was -0.11. Besides, the z-score in test [8] is 0.189 (inactive); in test [12], 0.893 (inactive); in test [13], 0.358 (inactive); in test [14] it was 0.918 (inactive); in test [16], -0.603 (inactive).

With `O=C1OCCC/C=C\[C@H]2OC34C=CCN(Cc5ccccc5)C(=O)[C@H]3N(CCCCCCO)C(=O)[C@@H]4C12` (stereo not given in full), the composite z-score in [1] is 1.26; in test [2], 1.37; in test [3], -0.0956; in [4], -0.437; in test [5], -0.793; in test [6], 1.31. Also, the composite z-score was 1.31 in test [7]; -0.467 in test [9]; -0.0003 in test [10]; -0.197 in test [11]; 2.24 in test [15]; 0.0359 in test [17]. Moreover, the composite z-score in test [18] is -2.14; in test [19], -0.927; in test [20] it was -0.237. Besides, the z-score in test [8] is 0.247 (inactive); in [12], 0.464 (inactive); in test [13], -0.431 (inactive); in test [14], 0.0977 (inactive); in [16], 0.991 (inactive).
